# From PubChem BioAssay AID651710 (Broad Institute, 2012)
# Values joined by “and” are separate entries in the source; they are usually repeats but may differ in a detail not shown here. Equal values may be shown once. About 1,600 (0.44%) of roughly 360,000 compounds were called active. The list comes from a sample in which actives are over-represented; it also holds similar structures and randomly drawn compounds. A number with no mark means an inactive call.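 How the source made its calls: active means every replicate showing at least 50% inhibition; inconclusive means mean inhibition at least 50% but not in every replicate; inactive means the rest.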
# Target: DNA repair protein RAD52 homolog (Homo sapiens) (UniProt P43351)
# Sequence (P43351 whole entry, looked up): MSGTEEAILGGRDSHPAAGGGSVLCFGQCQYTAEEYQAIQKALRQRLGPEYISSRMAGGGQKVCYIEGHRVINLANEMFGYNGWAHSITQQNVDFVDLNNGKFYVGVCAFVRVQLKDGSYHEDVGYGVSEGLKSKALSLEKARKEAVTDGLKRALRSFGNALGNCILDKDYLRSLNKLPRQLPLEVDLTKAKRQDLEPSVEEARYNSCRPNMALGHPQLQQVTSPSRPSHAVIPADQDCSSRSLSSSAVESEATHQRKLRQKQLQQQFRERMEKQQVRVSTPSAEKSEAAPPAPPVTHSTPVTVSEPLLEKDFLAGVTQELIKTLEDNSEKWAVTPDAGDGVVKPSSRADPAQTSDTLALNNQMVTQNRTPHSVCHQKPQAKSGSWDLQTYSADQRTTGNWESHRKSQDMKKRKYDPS
# Experiment: RAD52 DNA annealing inhibitors, primary screen, biochemical, FRET, single point, set 2 (AID 651710)
# Conditions: recombinant RAD52 DNA annealing, FRET fluorescence; at 18.7 µM; stronger effect = higher value
row,Structure (SMILES),inhibition
1,COC1=C(N2CCOCC2)C(=O)c2ccccc2C1=O,96.8% (active)
2,CCC1Oc2ccccc2N(CC(=O)NCCCN2CCN(CC)CC2)C1=O (stereo unspecified),-5.96%
3,CN(C)CCN1CCN(c2cc(-c3cccc(Cl)c3)nc3ccnn23)CC1,91.4% (active)
4,Cn1cnc(S(=O)(=O)N2CCCCN3[C@H](CO)[C@@H](c4ccc(-c5ccc(F)cc5)cc4)[C@@H]3C2)c1,-27.5%
5,Cc1ccc2c(c1)C1CN(C)CCC1N2C(=S)Nc1ccc(OC(F)F)cc1 (stereo unspecified),-9.14%
6,C[C@@H]1CCCCO[C@H](CN(C)Cc2ccccc2)[C@H](C)CN([C@H](C)CO)C(=O)c2cc(NS(=O)(=O)c3ccc(Cl)cc3)ccc2O1,53.1% (active)
7,C[C@@H]1CCCCO[C@H](CN(C)Cc2ccc(C(F)(F)F)cc2)[C@H](C)CN([C@H](C)CO)C(=O)c2cc(NC(=O)Nc3ccc(F)cc3)ccc2O1,-10%
8,O=C(CN1CCOCC1)N1CC(=O)N2[C@H](C1)[C@H](c1ccc(/C=C/c3ccccc3)cc1)[C@@H]2CO,-3.93%
9,CC(C)NC(=O)N(C)C[C@H]1OCCCC[C@H](C)Oc2ccc(NS(=O)(=O)c3ccc(Cl)cc3)cc2C(=O)N([C@@H](C)CO)C[C@H]1C,15.1%
10,N#Cc1ccc(-c2ccc([C@@H]3[C@@H](CO)N4C(=O)CNC[C@H]34)cc2)cc1,14.7%
11,C[C@@H]1CCCCO[C@H](CN(C)C(=O)CCCN(C)C)[C@H](C)CN([C@@H](C)CO)C(=O)c2cc(NS(=O)(=O)c3ccccc3)ccc2O1,13.8%
12,CO[C@H]1CN(C)C(=O)c2ccc(NC(=O)Nc3ccccc3)cc2OC[C@@H](C)N(C(=O)CC2CC2)C[C@@H]1C,7.81%
13,COc1ccc(CNC(=O)C[C@H]2C[C@H]3c4cc(NS(C)(=O)=O)ccc4O[C@H]3[C@@H](CO)O2)cc1,9.84%
14,COc1ccc2sc(N(CCCN(C)C)C(=O)c3ccc(S(=O)(=O)N(C)C4CCCCC4)cc3)nc2c1,62.7% (active)
15,Cc1ccc2c(c1)C1CN(C)CCC1N2S(=O)(=O)c1ccc(Oc2ccc([N+](=O)[O-])cc2)cc1 (stereo unspecified),57.3% (active)
16,COc1ccc2[nH]c3c(C)c4cc[n+](C)cc4c(C)c3c2c1,94.3% (active)
17,C[C@@H](NC(=O)C[C@H]1C[C@@H]2c3cc(NC(=O)c4ccc5c(c4)OCO5)ccc3O[C@@H]2[C@@H](CO)O1)c1ccccc1,8.57%
18,CC(C)[C@@H](C)/C=C/[C@@H](C)[C@H]1CC[C@@H]2[C@]1(C)CCC1[C@]23C=C[C@]2(C[C@@H](O)CC[C@]12C)N(c1ccc([N+](=O)[O-])cn1)O3 (stereo partly specified),73.5% (active)
19,CCC1CCCCN1CCCNC(=O)c1cc2c(Cl)nc3ccccc3c2s1 (stereo unspecified),64.2% (active)
20,C=CCNC(=O)[C@H]1[C@@H]2C(=O)O[C@@H](c3ccccc3)[C@@H](c3ccccc3)N2[C@@H](c2ccccc2OCCO)[C@]12C(=O)N(C(=O)OCCOC)c1ccc(C#Cc3ccc(OC)cc3)cc12,-0.136%
21,Cc1cccc(C)c1OCCN1CCOCC1,-1.02%
22,C[C@H](CO)N1C[C@H](C)[C@H](CN(C)C(=O)Nc2ccc(C(F)(F)F)cc2)Oc2ccc(NS(C)(=O)=O)cc2CC1=O,-1.01%

row,Structure (SMILES),inhibition
1,Cc1c(C)n(Cc2ccc(Cl)cc2)c2ccc(C(=O)NCCCN3CCOCC3)cc12,-12.7%
2,C[C@H](CO)N1C[C@H](C)[C@@H](CN(C)Cc2ccc(-c3ccccc3)cc2)Oc2ccc(NC(=O)CCCN(C)C)cc2CC1=O,94% (active)
3,CC=Cc1ccc2n(c1=O)C[C@@H]1[C@@H](CO)[C@H](C(=O)N(C)C)[C@H]2N1CCc1ccccc1 (mixture of isomers),-10.1%
4,CC(=O)c1cccc(-c2cnc3c(NC=O)cc(-c4ccc(N5CCN(C)CC5)cc4)cn23)c1,73.8% (active)
5,COC(=O)Cc1nnn2c1[C@H](C)[C@@H](OC)c1cc(Br)ccc1-2,-4.62%
6,CN1c2ccc(-c3ccc(C#N)cc3)cc2[C@@H]2[C@@H](CCN2S(=O)(=O)c2cccc(F)c2)[C@@H]1CO,8.85%
7,CCCC#Cc1ccc([C@H]2[C@@H](CO)N3CCCCN(C(=O)c4ccc5c(c4)OCO5)C[C@@H]23)cc1,-42.9%
8,CCCC1=Nc2cc(C(=O)NCCN3CCCC3)ccc2Sc2ccccc21,34%
9,C[C@@H]1CN([C@H](C)CO)C(=O)CCCn2cc(nn2)CO[C@H]1CN(C)C(=O)Nc1ccc(N2CCCCC2)cc1,-12.3% and -1.13% and -23.2%
10,Cc1cc(C)c2nc3nc(C)cc(C)c3c(N)c2c1,91% (active)
11,C[C@H]1CN([C@@H](C)CO)C(=O)c2cccc(NC(=O)C3CCOCC3)c2O[C@@H]1CN(C)C(=O)Nc1cccc2ccccc12,6.23%
12,CN1CCN(c2nc(Nc3ccc(O)cc3)nc3ccccc23)CC1,72.4% (active)
13,COc1ccc2c3c([nH]c2c1)[C@H](CO)N(C(=O)c1ccccc1)CC31CCN(S(=O)(=O)c2cccs2)CC1,2.57%
14,CN(C)CC#Cc1ccc([C@H]2[C@H](CO)N3CCCCN(CC4CC4)C[C@@H]23)cc1,65.4% (active)
15,Cc1cccc(N(C)C(=O)c2cc3c(=O)[nH]c4ccc(C)cc4c3s2)c1,-6.65%
16,Cn1ccc(=Nc2ccc(NC(=O)c3ccc(N=c4ccn(C)c5ccc([N+](=O)[O-])cc45)cc3)cc2)cc1,94.9% (active)
17,C[C@H](CO)N1C[C@H](C)[C@@H](CN(C)S(C)(=O)=O)OCCCC[C@H](C)Oc2ccc(NC(=O)Nc3ccc(C(F)(F)F)cc3)cc2C1=O,9.95%
18,CCCNC(=O)C[C@H]1C[C@H]2c3cc(NC(=O)NC4CCCCC4)ccc3O[C@H]2[C@H](CO)O1,3.19%
19,COc1ccc(S(=O)(=O)N2CC[C@@H]3[C@@H](CO)Nc4ccc(C#Cc5cccnc5)cc4[C@@H]32)cc1,0.847%
20,O=C(C1CCCCC1)N1CC2(C1)[C@H](c1ccccc1)[C@H](CO)N2CC1CCCC1,-23.5%
21,CO[C@@H]1CN(C)C(=O)c2cc(NC(=O)Nc3cc(F)ccc3F)ccc2OC[C@H](C)N(C)C[C@@H]1C,22.6%
22,O=C(C[C@H]1CC[C@H]2[C@@H](COC[C@H](O)CN2Cc2nccs2)O1)NCc1ccc(Oc2ccccc2)cc1,9.32%

row,Structure (SMILES),inhibition
1,Cc1noc(C)c1S(=O)(=O)Nc1cccc2c1O[C@@H](CN(C)S(=O)(=O)c1cn(C)cn1)[C@@H](C)CN([C@H](C)CO)C2=O,-26.9%
2,O=C1Nc2cc(C(=O)N3CCC(N4CCCCC4)CC3)ccc2S/C1=C\c1ccccc1,39.6%
3,C/C=C/c1ccc(C2[C@H]3CNC[C@@H]2N3Cc2cccc(F)c2)cc1 (stereo partly specified),16.5%
4,CN1C(=O)c2cc(NC(=O)C3CCOCC3)ccc2OC[C@@H]2O[C@H](CC(=O)NCc3ccccc3F)CC[C@H]21,-6.2%
5,Cc1ccc(-c2ccc3c(c2)O[C@H](CN(C)C)[C@@H](C)CN([C@@H](C)CO)S3(=O)=O)cc1,19.5%
6,Cc1noc(C)c1S(=O)(=O)Nc1ccc2c(c1)CC(=O)N([C@@H](C)CO)C[C@H](C)[C@H](CN(C)C(=O)Nc1ccccc1)O2,-0.934%
7,CCc1c(C)nc2c(-c3ccccc3)c(C)nn2c1Nc1ccc(NC(C)=O)cc1,-12.3%
8,COc1ccc(NC(=O)Nc2cccc3c2O[C@H](CN(C)C(=O)Nc2ccc(F)cc2)[C@@H](C)CN([C@@H](C)CO)C3=O)cc1,-2.48%
9,CC(=O)c1cccc(-c2cnc3c(NC=O)cc(-c4ccccc4Oc4ccccc4)cn23)c1,-29.2%
10,COc1ccccc1C#Cc1ccc([C@H]2[C@H](CO)N3CCCCN(C(=O)C4CCC4)C[C@@H]23)cc1,-21.5%
11,C[C@H](CO)N1C[C@H](C)[C@@H](CN(C)Cc2ccncc2)OCCCC[C@H](C)Oc2ccc(NS(=O)(=O)c3ccc(Cl)cc3)cc2C1=O,-15.9%
12,CCCN(C)C[C@H]1Oc2cc(C#CC3CCCC3)ccc2S(=O)(=O)N([C@H](C)CO)C[C@@H]1C,-63.3%
13,N#Cc1ccc(-c2ccc(C3[C@H]4CNC[C@@H]3N4S(=O)(=O)c3ccccc3F)cc2)cc1 (stereo partly specified),28.8%
14,N#C[C@@H]1[C@@H](c2ccccc2C2=CCCC2)[C@H](CO)N1C(=O)NC1CCCC1,-0.746%
15,O=C(C[C@H]1CC[C@H](NC(=O)Nc2ccccc2F)[C@@H](CO)O1)NCc1ccccc1,-8.56%
16,CC(Nc1nc(N2CCN(CCO)CC2)nc2ccccc12)c1ccccc1 (stereo unspecified),-10.7%
17,C[C@H](CO)N1C[C@H](C)[C@H](CN(C)Cc2ccc(-c3ccccc3)cc2)Oc2ccc(NC(=O)Nc3ccc(F)cc3)cc2CC1=O,-6.38%
18,CO[C@@H]1CN(C)C(=O)c2cc(NC(=O)NC(C)C)ccc2OC[C@@H](C)N(CC2CC2)C[C@@H]1C,-2.47%
19,O=C(NC1CCC1)[C@H]1[C@H](CO)[C@H]2Cn3c(ccc(C4=CCCCC4)c3=O)[C@@H]1N2CC1CC1,1.51%
20,COc1ccc(C(=O)COC(=O)c2ccc([N+](=O)[O-])s2)cc1OC,-8.04%
21,O=C(C1CCCCC1)N1CC(=O)N2[C@H](CO)[C@@H](c3ccc(-c4ccccc4F)cc3)[C@@H]2C1,-8.61%
22,Nc1ccc(OCC(O)C[n+]2ccc(CCS(=O)(=O)[O-])cc2)cc1 (stereo unspecified),58.1% (active)
